The record followed here is PubChem BioAssay AID488899 (Broad Institute, 2010).

The term inhibition denotes the change of the read-out against control, counted positive when it falls.

The structures appear in SMILES notation. Screen size: about 330,000 compounds; about 2,800 (0.85%) were called active. The sample holds actives, similar compounds and a random draw of the others, so the mix is not that of the screen.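 The calls were made as follows: active = mean inhibition across replicates of 60% or more, whatever share of single replicates reaches that level; inconclusive = some that reach 60%, reason not given; inactive = mean inhibition across replicates below 60%.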

The nature of this test: inhibitors of MITF-dependent TRPM1 promoter reporter, primary screen, cell-based, SK-MEL-5, single point, luciferase (AID 488899). The conditions noted are these: SK-MEL-5 TRPM1 promoter luciferase, 24 h; at 12.5 µM; hits give high values.
Turning to `O=C(COC(=O)c1cnccn1)Nc1ccc(Cl)cc1C(F)(F)F`, the inhibition is 8.53% (inactive).
The result for `Cn1c(=O)c2c(nc(SCCNS(=O)(=O)c3ccccc3)n2C)n(C)c1=O` reads -8.94% (inactive).
The value for `Cc1cc(C(=O)N/N=C/c2cc([N+](=O)[O-])cc(C)c2O)n[nH]1` was 11.2% (inactive).
With `O=C1C(Cl)=C(Oc2ccccc2)C(=O)c2ccccc21`, the inhibition was 89.7% (active).
The result for `O=C(NN=Cc1ccccc1O)NN=Cc1ccccc1O` reads 22.9% (inactive); that for `Cc1nnc(NC(=O)c2ccc3nccnc3c2)s1`, -45.1% (inactive).
Regarding `O=C(Nc1ccccc1Cl)/C(Cl)=C(\Cl)S(=O)c1ccccc1` (centres undefined), the inhibition is 97% (active).
Turning to `OCC1(CO)CC2(C1)CC(CO)(CO)C2`, the inhibition is -3.8% (inactive).
The value for `Cc1oc2c(C)c3oc(=O)c(CC(=O)N[C@@H](CC(C)C)C(=O)N[C@@H](Cc4ccccc4)C(=O)O)c(C)c3cc2c1C` was 9.54% (inactive); that for `CC(C)c1nc2oc3c(N4CCN(C)CC4)ncnc3c2c2c1CCC2` was 5.53% (inactive); that for `Cc1cccc(-c2nc3ccc(C(=O)NCCN4CCN(C)CC4)cc3nc2-c2cccc(C)c2)c1` was 69.1% (active).
The value for `Cc1ccc(C(C[N+](=O)[O-])c2c(C)cc3ccccn23)cc1` (centres undefined) was 40.1% (inactive); that for `O=C1[C@@H](c2ccccc2)[C@@H](c2ccccc2)N1c1cccnc1` was -10.4% (inactive).
The value for `CC1CN(C(=O)CCC(=O)NCc2cccnc2)c2ccccc2O1` (centres undefined) was -4.62% (inactive); that for `Cc1cc(NC(=O)C(C)SCC(=O)Nc2cccc(S(=O)(=O)N3CCCCCC3)c2)no1` (centres undefined) was 18.1% (inactive); that for `COc1ccccc1-n1nnnc1SCC(=O)NC(=O)Cc1ccccc1` was 2.76% (inactive).
Consider `CC(C)c1cc(C(=O)N/N=C/C(Br)=C/c2ccccc2)n[nH]1`, for which the inhibition was 11.7% (inactive).
As for `COCC(=O)Nc1c(C(=O)N2CCCC2)oc2ccccc12`, the inhibition was -5.06% (inactive).
The value for `Cc1cc(C)n(CC(O)COc2ccc(C(C)(C)C)cc2)n1` (centres undefined) was -18.8% (inactive); that for `COc1cccc(CNCCc2c[nH]c3ccccc23)c1OCc1ccccc1F` was 95.2% (active).
For the compound `Cc1ccc(OCC(=O)Nc2ccc3oc(=O)ccc3c2)cc1C`, the inhibition is -15.4% (inactive).
The result for `NC(=O)NC(CC(=O)NNC(=O)c1ccccn1)c1ccc(Cl)cc1` (centres undefined) reads -12.2% (inactive); that for `COc1ccc(C(=O)Nc2ccccc2C(=O)N/N=C/c2ccc(O)c(OC)c2)cc1`, 73.3% (active); that for `CCOc1cccc2c1OC1(CCCCC1)N1N=C(c3cccnc3)CC21` (centres undefined), -62.4% (inactive).
Regarding `CCOc1ccc(NC(=O)CCC(=O)N/N=C/c2ccc([N+](=O)[O-])s2)cc1`, the inhibition was 62.8% (active).
Take `CSCCC(NS(=O)(=O)c1ccc2c(c1)oc(=O)n2C)C(=O)NC1CCCc2ccccc21` (centres undefined): the inhibition was 4.17% (inactive).
Take `CCN(CC)CCCC(C)n1c2nc(=O)[nH]c(=O)c-2nc2cc(Cl)ccc21` (centres undefined): the inhibition is 83.3% (active).
In the case of `COc1ccc(NC(=O)N2CCCC2C(=O)NCc2ccccc2Cl)cc1` (centres undefined), the inhibition is 11.5% (inactive).
The result for `O=C(CN1C(=O)c2ccccc2S1(=O)=O)NC1CCCCC1` reads 4.83% (inactive); that for `COCCSc1nnc(NC(=O)c2cc(OC)c(OC)cc2[N+](=O)[O-])s1`, -2.51% (inactive); that for `O=C(Nc1c[nH]c(=O)[nH]c1=O)OCc1ccccc1`, 0.994% (inactive).
The value for `O=C(c1cccc(S(=O)(=O)N2CCCCCC2)c1)N1CCN(Cc2ccccc2)CC1` was -3.86% (inactive); that for `C[C@H](CO)N1C[C@H](C)[C@H](CN(C)CC2CC2)Oc2ccc(NC(=O)CCN3CCOCC3)cc2C1=O` was -4.39% (inactive).
The result for `CCCc1nc2c(c(=O)c3ccccc3n2C)c(=O)n1C1CCCCCC1` reads 73.5% (active).
Take `CCOC(=O)C1=C(c2ccccc2)NC(=S)NC1c1ccc(Cl)cc1` (centres undefined): the inhibition is -19% (inactive).
For the compound `O=[N+]([O-])c1ccc(C=NN=Cc2ccc([N+](=O)[O-])cc2)cc1`, the inhibition was -1.22% (inactive).
The result for `O=[N+]([O-])c1cccc(C=NN=Cc2ccccc2O)c1` reads -42.5% (inactive); that for `C/C(=N\NC(=O)c1ccccc1F)c1ccccn1`, 62.2% (active); that for `Cc1ccc2nc(Nc3ccccc3O)nc(-c3ccccc3)c2c1`, -6.93% (inactive).
For `CCC1=C(OC(=O)N(CC)CC)N2C(=O)OC(=NCCc3c[nH]c4ccccc34)[C@]2(C)[C@H]2C1=CC[C@H]1C(=O)N(CC)C(=O)[C@H]12`, the inhibition was 1.76% (inactive).
The result for `Cc1ccc2nc(-c3ccc(Br)cc3)cn2c1` reads 50.5% (inactive); that for `CCC1CCCCN1C(=S)Nc1ccc(SC(F)F)cc1` (centres undefined), -3.13% (inactive); that for `CN(C(=O)CSc1nncc2ccccc12)C1CCCCC1`, -4.81% (inactive).
The value for `Cc1ccc(OCC(=O)Nc2ccc(NC(=O)c3cccs3)cc2)c(C)c1` was 27.8% (inactive); that for `CCOC(=O)/C(=C\c1ccc([N+](=O)[O-])cc1)C(=O)c1cc(C(C)=O)c(Nc2ccccc2)s1` was 100% (active).
In the case of `CSCCC(NS(=O)(=O)c1ccc(C)cc1)C(=O)N(C)CC(=O)Nc1ccccc1Br` (centres undefined), the inhibition is 11.6% (inactive).
Regarding `Clc1cccc(-c2nc(NCC3CCCO3)c3ccccc3n2)c1` (centres undefined), the inhibition was -7.27% (inactive).
The result for `CN(CC(=O)NCCc1ccc(F)cc1)CC(=O)Nc1ccc(F)c(F)c1F` reads 19.3% (inactive); that for `COc1ccc(C(=O)Nc2cccc(NC(=O)c3ccc(OC)cc3OC)n2)c(OC)c1`, -13.3% (inactive); that for `CC[C@]12c3[nH]c4ccc(Cl)cc4c3CCN1C(=O)[C@@H](CC(=O)NCCCOC)C[C@@H]2C(=O)N1CCN(C(=O)c2ccco2)CC1`, -7.5% (inactive).
`CC1CCN(Cc2nc3c(c(=O)n(C)c(=O)n3C)n2CCc2ccccc2)CC1`: the inhibition was -2.78% (inactive).
The value for `CN1CCN(CCCNC(=O)c2ccc(/C=C3\Oc4ccccc4N(Cc4ccc(Cl)cc4)C3=O)cc2)CC1` was 96.1% (active); that for `CCC1SC(CC)C(=O)N(CC(=O)NC2CCCCC2)C1=O` (centres undefined) was 13.1% (inactive).
The value for `CCC(=O)Nc1nnc(S(=O)(=O)N2CCCc3ccccc32)s1` was 5.17% (inactive); that for `Cc1cc(C)c2nc3nc(C)cc(C)c3c(N)c2c1` was 69% (active); that for `CCOc1ccc(-n2cnc3c(=O)[nH]c(N)nc32)cc1` was -21.7% (inactive).
Take `COc1ccc(C(=O)/C=C/Nc2ccccn2)cc1`: the inhibition was 67.5% (active).
The value for `CC(=O)N(OCc1ccc(OC(C)C)c(Cl)c1)C(C)=O` was -2.52% (inactive); that for `Cc1csc(NC(=O)c2ccc(C)s2)n1` was -57.3% (inactive).
